According to PubChem BioAssay (Tox21):
Records with an inconclusive call do not appear. Activity calls are given as the source filed them. Unless noted, calls come from the whole dose curve; as a rule, active = well fitted curve in the direction sought with a large enough effect in the repeat runs; inconclusive = weak or mixed curves; inactive = no such curve, though single readings can be large; an effect the other way counts as inactive or inconclusive.

What was measured:
[1] = qHTS assay to identify small molecule that activate the aryl hydrocarbon receptor (AhR) signaling pathway - cell viability counter screen (AID 743086);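 note: HepG2 liver cells carrying the AhR DRE luciferase reporter; series mostly up to about 70 µM; nearly all actives have a fitted effect of over 45% in size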
Method in brief: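 HepG2-AhR-luc (HG2L7.5c1) cells, 4000/well, treated 24 h at 37 C with compound; viability measured as CellTiter-Fluor fluorescence after 30 min in the same wells as the luciferase read.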

[2] = target: Peroxisome proliferator-activated receptor gamma (Homo sapiens) (UniProt P37231); assay: qHTS assay to identify small molecule agonists of the peroxisome proliferator-activated receptor gamma (PPARg) signaling pathway (AID 743094; active = well fitted activation curve with a large enough effect in the signal ratio in the repeat runs, not every such curve was filed as active; the % refers to the signal ratio)
Peroxisome proliferator-activated receptor gamma (Homo sapiens), sequence (P37231 whole entry, looked up): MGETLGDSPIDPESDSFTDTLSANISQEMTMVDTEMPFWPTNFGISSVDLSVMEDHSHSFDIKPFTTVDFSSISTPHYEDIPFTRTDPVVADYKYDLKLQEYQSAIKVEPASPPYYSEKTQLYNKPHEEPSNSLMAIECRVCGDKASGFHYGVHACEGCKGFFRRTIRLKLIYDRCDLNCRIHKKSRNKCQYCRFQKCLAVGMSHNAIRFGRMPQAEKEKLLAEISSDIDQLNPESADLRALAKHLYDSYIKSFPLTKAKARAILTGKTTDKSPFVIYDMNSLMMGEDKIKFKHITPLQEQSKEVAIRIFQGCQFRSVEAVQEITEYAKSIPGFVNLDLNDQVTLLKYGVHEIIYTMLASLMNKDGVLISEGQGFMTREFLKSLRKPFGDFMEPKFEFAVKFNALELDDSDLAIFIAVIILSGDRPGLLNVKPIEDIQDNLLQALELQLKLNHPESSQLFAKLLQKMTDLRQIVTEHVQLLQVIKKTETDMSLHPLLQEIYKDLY
Method in brief: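 GeneBLAzer PPARg UAS-bla HEK293H cells were plated, rested 5 h, then exposed to compounds for 17 h at 37C. Beta-lactamase activity was read by LiveBLAzer B/G FRET substrate fluorescence after 1 h at room temperature.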

[3] = target: Peroxisome proliferator-activated receptor gamma (Homo sapiens) (UniProt P37231); assay: qHTS assay to identify small molecule antagonists of the peroxisome proliferator-activated receptor gamma (PPARg) signaling pathway (AID 743191; calls by dose curve; note: series mostly up to about 63 µM; nearly all actives have a fitted effect of over 30% in size)
Method in brief: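 GeneBLAzer PPARg UAS-bla HEK293H cells, 5 h post-plating, exposed to compounds 17 h at 37C. LiveBLAzer B/G FRET substrate added for 1 h at room temperature; beta-lactamase reporter read by fluorescence intensity.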

[4] = qHTS assay to identify small molecule antagonists of the peroxisome proliferator-activated receptor gamma (PPARg) signaling pathway - cell viability counter screen (AID 743194); note: nearly all actives have a fitted effect of over 55% in size
Method in brief: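 Cytotoxicity counter screen in PPARg-bla HEK293H cells, same wells as reporter assay. Compounds plus 50 nM rosiglitazone (final) for 17 h at 37 C, then viability read by CellTiter-Glo luminescence.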

[5] = qHTS assay for small molecule agonists of the antioxidant response element (ARE) signaling pathway (AID 743202; active = well fitted activation curve with a large enough effect in the signal ratio in the repeat runs, not every such curve was filed as active; the % refers to the signal ratio; note: potency is the fitted concentration of half-maximal effect)
Method in brief: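 ARE-bla HepG2 cells (beta-lactamase reporter under the antioxidant response element), plated 5 hours, then exposed to compounds 16 hours at 37 C. LiveBLAzer B/G FRET substrate added for 2 hours at room temperature; fluorescence intensity read.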

[6] = qHTS assay for small molecule agonists of the antioxidant response element (ARE) signaling pathway - cell viability counter screen (AID 743203; calls by dose curve; note: nearly all actives have a fitted effect of over 55% in size)
Method in brief: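 ARE-bla HepG2 cells were plated, rested 5 h at 37C/5% CO2, then exposed to compounds in DMSO for 16 h. Viability was read as CellTiter-Glo luminescence after 30 min at room temperature, in the same wells as the ARE screen.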

[7] = qHTS assay for small molecule activators of the heat shock response signaling pathway - cell viability counter screen (AID 743209); note: nearly all actives have a fitted effect of over 50% in size
Method in brief: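 HSE-bla HeLa cells plated overnight, then exposed to Tox21 compounds (23 nL in DMSO) for 5 h at 37 C. After the bla reporter read, CellTiter-Glo was added in the same wells and luminescence read after 30 min at room temperature.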

[8] = qHTS assay for small molecule activators of the heat shock response signaling pathway (AID 743210; active = well fitted activation curve with a large enough effect in the signal ratio in the repeat runs, with a control signal flat, not every such curve was filed as active; the % refers to the signal ratio; note: series mostly up to about 63 µM)
Method in brief: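 HSE-bla HeLa cells (beta-lactamase reporter under heat shock response elements), plated overnight, then exposed to compounds 5 h at 37 C; LiveBLAzer B/G FRET substrate added, 2.5 h at room temperature, fluorescence intensity read.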

[9] = qHTS assay to identify small molecule agonists of the peroxisome proliferator-activated receptor delta (PPARd) signaling pathway - cell viability counter screen (AID 743211); note: nearly all actives have a fitted effect of over 55% in size
Method in brief: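 Luminescent ATP viability assay (CellTiter-Glo, 30 min RT) in UAS-bla HEK293H cells carrying the PPAR delta reporter construct, 3000 cells/well, after a 17 h compound treatment at 37 C.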

[10] = target: Aryl hydrocarbon receptor (Homo sapiens) (UniProt P35869); assay: qHTS assay to identify small molecule that activate the aryl hydrocarbon receptor (AhR) signaling pathway (AID 743085); note: nearly all actives have a fitted effect of over 15% in size; note: potency is the fitted concentration of half-maximal effect;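 for activation: HG2L7.5c1 human HepG2 liver cells with stably integrated DRE-driven firefly reporter; series mostly up to about 70 µM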
Aryl hydrocarbon receptor (Homo sapiens), sequence (P35869 whole entry, looked up): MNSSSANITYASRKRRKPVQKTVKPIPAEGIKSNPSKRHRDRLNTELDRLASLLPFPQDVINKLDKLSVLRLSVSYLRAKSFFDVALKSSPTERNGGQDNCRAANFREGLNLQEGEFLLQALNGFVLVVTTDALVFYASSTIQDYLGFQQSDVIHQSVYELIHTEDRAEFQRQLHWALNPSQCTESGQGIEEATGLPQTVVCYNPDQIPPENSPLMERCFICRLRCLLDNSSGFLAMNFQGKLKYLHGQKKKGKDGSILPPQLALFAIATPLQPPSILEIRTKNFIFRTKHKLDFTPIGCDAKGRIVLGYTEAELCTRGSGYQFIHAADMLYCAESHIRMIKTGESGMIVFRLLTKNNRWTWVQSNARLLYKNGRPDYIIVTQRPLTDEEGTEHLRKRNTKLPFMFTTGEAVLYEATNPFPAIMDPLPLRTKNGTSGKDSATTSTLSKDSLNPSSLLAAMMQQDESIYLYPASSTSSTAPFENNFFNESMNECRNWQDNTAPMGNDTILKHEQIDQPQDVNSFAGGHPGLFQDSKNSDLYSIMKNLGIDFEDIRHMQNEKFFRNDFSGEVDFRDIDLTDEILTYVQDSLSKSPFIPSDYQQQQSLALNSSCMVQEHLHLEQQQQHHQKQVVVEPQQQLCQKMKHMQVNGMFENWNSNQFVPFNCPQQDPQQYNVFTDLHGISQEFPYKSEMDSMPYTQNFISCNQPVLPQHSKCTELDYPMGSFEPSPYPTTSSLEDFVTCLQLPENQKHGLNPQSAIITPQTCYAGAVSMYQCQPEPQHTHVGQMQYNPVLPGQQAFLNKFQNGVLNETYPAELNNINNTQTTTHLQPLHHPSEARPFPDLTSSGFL
Method in brief: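 24 h compound exposure, 37C, HepG2-derived HG2L7.5c1 cells with DRE-responsive luciferase. Readouts: fluorescence viability, then luminescence at room temperature after 30 min.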
% is set by controls: 0 for no effect and ±100 for the full control effect.

CCNC(=O)/C=C/c1cccc(Br)c1
inactive: Potency [1] | outcome [2] | Potency [3] | outcome [4] | Potency [5] | outcome [6] | outcome [7] | outcome [8] | outcome [9]

O=S(=O)(O)CCO
inactive: Potency [1] | outcome [2] | outcome [4] | Potency [5] | outcome [6] | outcome [8] | outcome [9]

CC(=O)OCCCc1ccccc1
inactive: Potency [10] | Potency [1] | outcome [4] | outcome [6] | outcome [8] | outcome [9]

CC(C)COC(=O)COc1ccc(Cl)cc1Cl
inactive: Potency [10] | outcome [2] | Potency [5] | outcome [7] | outcome [8] | outcome [9]

CCC(CO)CO
inactive: Potency [10] | Potency [5] | outcome [6] | outcome [7] | outcome [9]

O=CO
inactive: activation [10] 0.579% [at 8.47 µM] | viability change, negative = cytotoxic [1] -0.0332% [at 8.47 µM] | activity change, negative = cytotoxicity [4] 15.3% [at 5.95 µM] | activation [5] -2.02% [at 8.36 µM] | viability change, negative = cytotoxic [6] -3% [at 8.36 µM] | activity change, negative = cytotoxicity [7] 8.14% [at 5.95 µM] | activation [8] -1.54% [at 5.95 µM] | activity change, negative = cytotoxicity [9] 1.94% [at 5.95 µM]

CC(=O)c1ccc(OCC(=O)N2CCCCC2)cc1
inactive: Potency [1] | outcome [2] | Potency [3] | outcome [4] | Potency [5] | outcome [7] | outcome [8] | outcome [9]

C=CCOc1cc(Cl)ccc1C(=O)NCCN(CC)CC
inactive: Potency [10] | outcome [2] | outcome [4] | Potency [5] | outcome [6] | outcome [8] | outcome [9]

COc1cccc2sc(N)nc12
active: Potency [10] 27.5 µM
inactive: Potency [1] | Potency [5] | outcome [6] | outcome [7] | outcome [8] | outcome [9]

CNC(=O)C(c1ccccc1)c1ccccc1
inactive: Potency [10] | Potency [1] | outcome [4] | Potency [5] | outcome [7] | outcome [9]

Cc1cc(O)c2c(c1)C(=O)c1cccc(O)c1C2=O
inactive: Potency [1] | outcome [4] | outcome [7] | outcome [8] | outcome [9]
active: Potency [10] 26.7 µM | Potency [5] 10.6 µM

OCCCCCCCl
inactive: Potency [10] | Potency [1] | outcome [4] | Potency [5] | outcome [7] | outcome [8] | outcome [9]

COc1cc([N+](=O)[O-])ccc1N
inactive: Potency [10] | outcome [2] | Potency [5] | outcome [6] | outcome [7] | outcome [8] | outcome [9]

CCCCCCCC[Si](OCC)(OCC)OCC
inactive: Potency [10] | Potency [1] | outcome [4] | Potency [5] | outcome [6] | outcome [7] | outcome [9]

COc1cc(C=O)ccc1OC(=O)C(C)C
inactive: Potency [1] | outcome [2] | outcome [4] | Potency [5] | outcome [6] | outcome [7] | outcome [8] | outcome [9]

COc1cc2c(Nc3ccc(Br)cc3F)ncnc2cc1OCC1CCN(C)CC1
inactive: Potency [10] | outcome [2] | outcome [4] | Potency [5] | outcome [6] | outcome [7] | outcome [9]

C1CCN2C[C@@H]3C[C@@H](CN4CCCC[C@@H]34)[C@H]2C1
inactive: Potency [10] | Potency [1] | outcome [4] | Potency [5] | outcome [6] | outcome [8] | outcome [9]

CC(C)COC(=O)/C=C/c1ccccc1
inactive: Potency [10] | Potency [1] | outcome [4] | Potency [5] | outcome [8] | outcome [9]

CC(C)(C)NCCO
inactive: Potency [1] | outcome [2] | outcome [4] | Potency [5] | outcome [6] | outcome [7] | outcome [9]

CC1=NN(c2ccc(S(=O)(=O)O)cc2)C(=O)C1N=Nc1ccccc1 (stereo unspecified)
active: Potency [10] 24.3 µM
inactive: outcome [2] | Potency [3] | outcome [4] | outcome [7] | outcome [8] | outcome [9]

CCCCCN(CCCOC)C(=O)C(CCC(=O)O)NC(=O)c1ccc(Cl)c(Cl)c1 (stereo unspecified)
inactive: Potency [3] | outcome [4] | Potency [5] | outcome [6] | outcome [8] | outcome [9]

Nc1nc(=O)n([C@@H]2O[C@H](CO)[C@@H](O)[C@@H]2F)cc1I
inactive: outcome [4] | Potency [5] | outcome [6] | outcome [7] | outcome [9]

CCOC(=O)C(=O)c1csc(NC=O)n1
inactive: outcome [4] | Potency [5] | outcome [6] | outcome [8] | outcome [9]

O=C(/C=C/c1ccccc1)NCCO
inactive: Potency [1] | outcome [2] | outcome [4] | Potency [5] | outcome [6] | outcome [9]

O=S(=O)(O)c1cc(O)ccc1O
inactive: outcome [4] | outcome [6] | outcome [7] | outcome [8] | outcome [9]

c1ccc(CNc2ncnc3nc[nH]c23)cc1
inactive: Potency [1] | outcome [4] | Potency [5] | outcome [7] | outcome [8] | outcome [9]

C=CCOc1c(Br)cc(Br)cc1Br
inactive: Potency [1] | Potency [3] | Potency [5] | outcome [6] | outcome [8]

CC(=O)OC[C@H]1O[C@@H](OC(C)=O)[C@H](OC(C)=O)[C@@H]1OC(C)=O
inactive: Potency [3] | outcome [4] | outcome [8] | outcome [9]
